Screening data: PubChem BioAssay, several laboratories
Rows were chosen to be rich in hits. Some 2.9% of all compounds tested hit in one or more screens of this group.
DAGLB inhibitor: blocks human DAGLB lipase activity; Q8NCG7; HEK293T DAGLB membrane lysate, EnzChek fluorogenic substrate; inhibition, % at 5.17 µM; 340,000 compounds, 0.059% hits; AID 504411; in the data active = inhibition above about 34%;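 note: 0% = enzyme with vehicle and 100% = wells lacking enzyme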
HGIII-sPLA2 inh: Blocks human group III sPLA2 activity; 370,000 compounds, 0.56% hits; inhibition, % at 12.2 µM; Q9NZ20; QFRET BODIPY PC-A2 liposome hydrolysis, fluorescence;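 active = inhibition above mean plus 3 SD of compounds lying within the high and low control bounds, cut at about 19% in these data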;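 note: 0% = median of test compound wells and 100% = no enzyme DMSO wells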
Rtt109 HAT inh: C. albicans Rtt109 histone acetyltransferase inhibition; Q5AAJ8; purified Rtt109/Vps75, ThioGlo CoA-SH fluorescence, 4 h; inhibition, % at 34.9 µM; 330,000 compounds, 0.16% hits; AID 540336;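 active = inhibition of at least 50% in every replicate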
Target sequence (Q5AAJ8 whole entry, looked up): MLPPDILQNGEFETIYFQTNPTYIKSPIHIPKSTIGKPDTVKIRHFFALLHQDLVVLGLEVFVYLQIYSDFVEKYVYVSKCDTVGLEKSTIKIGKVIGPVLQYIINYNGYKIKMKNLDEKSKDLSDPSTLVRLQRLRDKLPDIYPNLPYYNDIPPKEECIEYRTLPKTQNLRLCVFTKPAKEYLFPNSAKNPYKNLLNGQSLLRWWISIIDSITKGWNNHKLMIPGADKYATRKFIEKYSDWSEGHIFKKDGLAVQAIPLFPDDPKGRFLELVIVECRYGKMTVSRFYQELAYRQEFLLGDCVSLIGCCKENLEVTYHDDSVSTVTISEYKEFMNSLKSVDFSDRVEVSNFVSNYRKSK
Myeloid diff 2: myeloid differentiation induction; 360,000 compounds, 1% hits; ER-HoxA9 myeloid progenitors, lysozyme-GFP differentiation, flow cytometry; calls only at 10 µM; AID 624256;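 active = normalized GFP-positive differentiation at or above the plate's own cutoff, the solvent-only control mean plus 3 SD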;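 note: cells exposed to compound for four days before flow analysis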
ABHD5 PLIN5 PPI: inhibitors of human ABHD5-perilipin-5 interaction; Split G. princeps luciferase complementation, luminescence, 4 h; inhibition, % at 4 µM; 360,000 compounds, 0.78% hits; AID 602281;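 active = inhibition above the mean inhibition across every tested compound plus 3 SD, cut at about 22% in these data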;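 note: 0% = DMSO only wells and the 100% control is not disclosed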
H9c2 protect: myocardial damage modulation in H9c2 cells; 360,000 compounds, 0.63% hits; protection from H2O2 cell death, % at 20 µM; H9c2 cardiomyocytes, H2O2 injury protection, ATPLite, 2 h;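 active = compounds giving at least 50% protection of heart cells from peroxide-induced death in the single-dose screen, raw or plate-pattern-corrected value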;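 note: 0% = DMSO wells with peroxide and 100% = DMSO wells without peroxide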
hGIII sPLA2 conf: human GIII-sPLA2 inhibition, confirmation. shares compounds with HGIII-sPLA2 inh. recombinant hGIII-sPLA2, BODIPY PC-A2 QFRET fluorescence. inhibition, % at 12.2 µM. 2,000 compounds, 34% hits. AID 743280;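 active = mean inhibition across triplicates above the hit cutoff set in the earlier primary screen, cut at about 19% in these data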;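 note: 0% = enzyme with DMSO and 100% = DMSO wells lacking enzyme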
535nm interf: 535nm fluorescence interference, HGIII-sPLA2 counter-screen. BODIPY FL product fluorescence interference, QFRET. 2,000 compounds, 8.5% hits. inhibition, % at 12.2 µM. AID 743282. shares compounds with HGIII-sPLA2 inh;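 active = average inhibition above the solvent-only control mean plus 3 SD, cut at about 6% in these data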;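 note: 0% = DMSO with substrate plus product and 100% = DMSO with substrate alone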
BODIPY interf DR: interferes with 535nm fluorescence in dose response counter-screen | IC50, µM | shares compounds with HGIII-sPLA2 inh | BODIPY FL product fluorescence interference, cell-free | 240 tested, under 10 active;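 active = IC50 at or below 10 µM; inactive = IC50 above 10 µM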
* marks the source's active call; other numbers are inactive results.

How did CN1CCN(NC(=O)c2cccc(Br)c2)CC1 do in these assays?
DAGLB inhibitor: 1; HGIII-sPLA2 inh: 21*; Rtt109 HAT inh: -10; Myeloid diff 2: inactive; ABHD5 PLIN5 PPI: 4; H9c2 protect: 0; hGIII sPLA2 conf: 2; 535nm interf: -2

Results for C[C@@H]1CN([C@@H](C)CO)C(=O)c2cc(NC(=O)Nc3cccc4ccccc34)ccc2O[C@@H](C)CCCCO[C@H]1CN(C)C(=O)c1ccccc1 ?
DAGLB inhibitor: -8; HGIII-sPLA2 inh: -10; Myeloid diff 2: inactive; ABHD5 PLIN5 PPI: 1; H9c2 protect: -10

Results for CCOC(=O)Cc1csc(NC(=O)COc2ccccc2)n1 ?
DAGLB inhibitor: -1; HGIII-sPLA2 inh: 2; Rtt109 HAT inh: 8; Myeloid diff 2: inactive; ABHD5 PLIN5 PPI: 0; H9c2 protect: 4

How did O=C(N/N=C/c1c(Cl)nc2ccccn2c1=O)c1cccnc1 do in these assays?
DAGLB inhibitor: 0; HGIII-sPLA2 inh: 12; Rtt109 HAT inh: -7; Myeloid diff 2: inactive; ABHD5 PLIN5 PPI: 6; H9c2 protect: 11

Results for CNc1nn(-c2cccc(Cl)c2)nc1N ?
DAGLB inhibitor: 2; HGIII-sPLA2 inh: 22*; Rtt109 HAT inh: 9; Myeloid diff 2: inactive; ABHD5 PLIN5 PPI: 3; H9c2 protect: -12; hGIII sPLA2 conf: 35*; 535nm interf: 3; BODIPY interf DR: >122

What do the screens show for `O=C(Nc1ccc(N2CCCC2)cc1)c1cccc(Cl)c1`?
DAGLB inhibitor: -2; HGIII-sPLA2 inh: 24*; Rtt109 HAT inh: -4; Myeloid diff 2: inactive; ABHD5 PLIN5 PPI: -1; H9c2 protect: -15; hGIII sPLA2 conf: 25*; 535nm interf: -1

What do the screens show for `CCN1CCN(CCCNC(=O)c2cc3c(=O)oc4ccc(C)cc4c3s2)CC1`?
DAGLB inhibitor: 0; HGIII-sPLA2 inh: -1; Rtt109 HAT inh: 7; Myeloid diff 2: inactive; ABHD5 PLIN5 PPI: 3; H9c2 protect: 6

Results for Cc1ccc(NC(=S)NNC(=O)c2nnn(-c3ccccc3)c2C)cc1 ?
DAGLB inhibitor: 4; HGIII-sPLA2 inh: 36*; Rtt109 HAT inh: -4; Myeloid diff 2: inactive; ABHD5 PLIN5 PPI: -3; H9c2 protect: 18; hGIII sPLA2 conf: 31*; 535nm interf: -3; BODIPY interf DR: >122

How did CCSc1nnc(CCNS(=O)(=O)c2ccc(C(C)=O)cc2)n1C do in these assays?
DAGLB inhibitor: -2; HGIII-sPLA2 inh: -1; Rtt109 HAT inh: 5; Myeloid diff 2: inactive; ABHD5 PLIN5 PPI: 2; H9c2 protect: -2

What do the screens show for `CCC(c1nnnn1C(C)(C)C)N1CCN(C(=O)c2ccco2)CC1` (stereo unspecified)?
DAGLB inhibitor: -2; HGIII-sPLA2 inh: 2; Rtt109 HAT inh: 7; Myeloid diff 2: inactive; ABHD5 PLIN5 PPI: -13; H9c2 protect: 1

Results for S=c1[nH]nc(Cc2ccccc2)n1-c1ccccc1 ?
DAGLB inhibitor: 0; HGIII-sPLA2 inh: 14; Rtt109 HAT inh: 0; Myeloid diff 2: inactive; ABHD5 PLIN5 PPI: -5; H9c2 protect: -8

Results for Cc1c(Cl)c(C(=O)NNC(=S)Nc2ccc(F)cc2)nn1C ?
DAGLB inhibitor: 1; HGIII-sPLA2 inh: 34*; Rtt109 HAT inh: 6; Myeloid diff 2: inactive; ABHD5 PLIN5 PPI: -1; H9c2 protect: -3; hGIII sPLA2 conf: 41*; 535nm interf: 5; BODIPY interf DR: >122

How did O=C(NNC(=S)Nc1ccc(Cl)c(Cl)c1)c1ccccn1 do in these assays?
DAGLB inhibitor: 18; HGIII-sPLA2 inh: 32*; Rtt109 HAT inh: 1; Myeloid diff 2: inactive; ABHD5 PLIN5 PPI: -7; H9c2 protect: 37; hGIII sPLA2 conf: 42*; 535nm interf: 6.5*

What do the screens show for `Cn1c(=O)c2c(ncn2CC(=O)OCC(=O)NC(c2ccccc2)c2ccccc2)n(C)c1=O`?
DAGLB inhibitor: -2; HGIII-sPLA2 inh: 21*; Rtt109 HAT inh: 13; Myeloid diff 2: inactive; ABHD5 PLIN5 PPI: 5; H9c2 protect: 0; hGIII sPLA2 conf: -1; 535nm interf: -5

Results for Cc1ccnc(NC(=O)c2cc(S(=O)(=O)N3CCCCC3)ccc2Cl)c1 ?
DAGLB inhibitor: -4; HGIII-sPLA2 inh: 8; Rtt109 HAT inh: 0; Myeloid diff 2: inactive; ABHD5 PLIN5 PPI: 1; H9c2 protect: -4

What do the screens show for `Cc1ccn2c(C(=O)N/N=C/c3ccc(Cl)cc3)c(C)nc2c1`?
DAGLB inhibitor: -2; HGIII-sPLA2 inh: 1; Rtt109 HAT inh: -2; Myeloid diff 2: inactive; ABHD5 PLIN5 PPI: -5; H9c2 protect: 3

How did NC(N)=NS(=O)(=O)c1ccc(NC(=S)NC(=O)/C=C/c2ccc(F)cc2)cc1 do in these assays?
DAGLB inhibitor: -4; HGIII-sPLA2 inh: 22*; Rtt109 HAT inh: 13; Myeloid diff 2: inactive; ABHD5 PLIN5 PPI: 9; H9c2 protect: 7; hGIII sPLA2 conf: 4; 535nm interf: -5

How did S=C(Nc1cccnc1)NC1CCCC1 do in these assays?
DAGLB inhibitor: 1; HGIII-sPLA2 inh: 17; Rtt109 HAT inh: 0; Myeloid diff 2: inactive; ABHD5 PLIN5 PPI: 1; H9c2 protect: 0

Results for CCO[C@@H]1OC(C(N)=O)=C[C@H](c2ccccc2)[C@H]1CCCO ?
DAGLB inhibitor: 1; HGIII-sPLA2 inh: 3; Rtt109 HAT inh: -13; Myeloid diff 2: inactive; ABHD5 PLIN5 PPI: -1; H9c2 protect: 2

Results for Cc1onc(-c2ccccc2)c1C(=O)NC(=S)NNC(=O)c1ccc(O)cc1O ?
DAGLB inhibitor: 9; HGIII-sPLA2 inh: 23*; Rtt109 HAT inh: 1; ABHD5 PLIN5 PPI: -1; H9c2 protect: 51*; hGIII sPLA2 conf: 23*; 535nm interf: 3

Results for CCCNC(=S)N(Cc1ccccc1)Cc1nc2ccccc2c(=O)[nH]1 ?
DAGLB inhibitor: 2; HGIII-sPLA2 inh: 22*; Rtt109 HAT inh: 5; Myeloid diff 2: inactive; ABHD5 PLIN5 PPI: 4; H9c2 protect: 1; hGIII sPLA2 conf: -2; 535nm interf: -11

What do the screens show for `COc1cc(C(=O)COC(=O)c2cnc(C)cn2)ccc1OC(F)F`?
DAGLB inhibitor: -2; HGIII-sPLA2 inh: 9; Rtt109 HAT inh: -2; Myeloid diff 2: inactive; ABHD5 PLIN5 PPI: -2; H9c2 protect: -2

How did CCOc1ccc(Br)cc1/C=N/O do in these assays?
DAGLB inhibitor: -4; HGIII-sPLA2 inh: -2; Rtt109 HAT inh: 1; Myeloid diff 2: inactive; ABHD5 PLIN5 PPI: -6; H9c2 protect: 2

What do the screens show for `O=C(C[C@@H]1C/C=C\CC[C@@H](Cc2ccc(F)cc2)C(=O)OC[C@@H](Cc2ccccc2)NC1=O)NCCO`?
DAGLB inhibitor: -1; HGIII-sPLA2 inh: -5; Rtt109 HAT inh: 4; Myeloid diff 2: inactive; ABHD5 PLIN5 PPI: 10; H9c2 protect: -3
